# Measurements from PubChem BioAssay (NCI).
# This is part of a sample that, as a whole, favours compounds with a hit. Of some 83,000 tested, about 20% had one in any assay.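 Treatment: one concentration, 48 hours, 96-well format. Scoring: percent growth, with anything below 10 considered active.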 A number with no mark means an inactive call. Activity calls are given as the source filed them.
# System: CCRF-CEM leukemia
# Assay: NCI-60 one-dose screen, 48 h (100 = growth as untreated, 0 = no growth, -100 = all killed)
# Conditions: 10 µM unless noted
row,Structure (SMILES),growth
1,OC(c1ccccc1)(c1ccccc1)c1ccccc1-c1ccccc1,92.9%
2,Clc1ccc(-c2nc(-c3c[nH]c4ncccc34)cs2)cc1,109% [100 µM]
3,CC(=O)c1cc(-c2ccccc2N)n(-c2ccc3c(c2)OCO3)c1C,11.8%
4,CC1O[C@@H]2C[C@@](O)([C@H]1O)n1c3ccccc3c3c4c(c5c6ccccc6n2c5c31)C(=O)NC4=O (stereo not given in full),27.9%
5,COC(=O)/C(CCC=C(C)C)=C1\[C@@H](OC(C)=O)C[C@@]2(C)[C@H]1CC(=O)[C@H]1[C@@]3(C)CCC(N4CCCC4)[C@@H](C)[C@@H]3CC[C@@]12C (stereo not given in full),78.2%
6,CN(C)c1ccc(/C=C2/C=C(c3ccccc3)OC2=O)cc1,52.7%
7,COc1cc(-c2nc3occn3c2-c2ccnc(NCCCNS(=O)(=O)c3ccccc3)n2)ccc1F,17.3%
8,O=C(Nc1ccccc1)c1sc(-c2ccccc2)cc1O,96.7%
9,CCOC(=O)c1c2c(n3c1NCC3)-c1ccccc1C2=O,85%
10,C/C(=N\Nc1nc(C)cs1)c1cc2ccccc2o1,79.1%
11,CCOC(=O)C1=C(c2ccccc2)N=c2s/c(=C/c3ccc(Br)cc3)c(=O)n2C1c1ccc(O)cc1 (stereo not given),83%
12,COc1ccc(C2CC(c3ccc(Nc4nc(Nc5ccc(F)cc5)nc(Nc5ccc(F)cc5)n4)cc3)=NN2C(C)=O)cc1 (stereo not given),23.5%
13,c1ccc2cc(Cn3c[n+](Cc4ccc5ccccc5c4)c4ccccc43)ccc2c1,-13.1% (active)
14,CN1CCN(c2ccc3c(c2)nc(NNC(=O)c2cnccn2)c2cccn23)CC1,11.4%
15,Cc1cc(C)c(-c2c(O)c(Br)c(-c3c(C)cc(C)c(Br)c3C)c(O)c2Br)c(C)c1Br,35.6%
16,CCCCCCCCCCCCCCCCCCOc1ccccc1CC(=O)NCC[N+]1(C)CCOCC1,-36.4% (active)
17,O=C(/C=C/c1cccc(Cl)c1)c1cccc(OCCCCOc2cccc(C(=O)/C=C/c3cccc(Cl)c3)c2)c1,84.4%
18,Cc1ccc(-c2nc(C#N)c(S(=O)(=O)NCCO)o2)cc1,-17.5% (active)
19,NC(=O)c1ccc(NC(=O)c2oc3ccccc3c2-c2cnn(-c3ccccc3)c2)cc1,73.1% [50 µM]
20,O=C(CBr)CN1C(=O)c2ccccc2C1=O,111%

row,Structure (SMILES),growth
1,CCN(CC)c1ccc(/C=C\c2cc(C)c3cc(C)ccc3n2)cc1,34.1%
2,C=CCN=C(N)SCCCCCCSC(N)=NCC=C,106%
3,Clc1nn2c(Cn3cnc4c(NCc5ccccc5)ncnc43)nnc2c2ccccc12,39%
4,CCOC(=O)c1ccc2c(c1)c1c(C)c3ccncc3c(C)c1n2C,12.6%
5,CCCCCCCCn1ccc2cc(NC(=O)Cn3cc(CN4CCCCCC4)nn3)ccc21,1.06% (active)
6,N#CC(C#N)N=Nc1ccc(Cl)cc1Cl,48.3%
7,Brc1ccc(-c2cnc3nonc3n2)cc1,30%
8,COc1cccc(C(=O)OCC(O)C(=O)NC23CC4CC(CC(C4)C2)C3)c1 (stereo not given),86.3%
9,O=C(Nc1cccc(NC(=O)C2CCCCC2)c1)c1ccccn1,106%
10,Cc1cc(C)cc(Nc2ccc([N+](=O)[O-])c(NCCN3CCOCC3)n2)c1,5.33% (active)
11,O=C(Nc1cccnc1Nc1ccc(Cl)cc1)c1cn(Cc2ccc(F)cc2)nn1,98.6%
12,Cn1c(=O)c2c(c3ccccc31)OC(N)=C(C#N)C21C(=O)c2ccccc2C1=O,103%
13,COc1cccc(/C=C2\COc3ccc(O)cc3C2=O)c1,-0.603% (active)
14,CCc1cccc(Sc2cc(C(=O)N3Cc4ccc(OCCN(C)C)cc4C3)ccc2O)c1,29.2%
15,C=C(CN1CC=CCC1)[C@@H]1CC[C@]2(CO)CC[C@]3(C)[C@H](CC[C@@H]4[C@@]5(C)CC[C@H](O)C(C)(C)[C@@H]5CC[C@]43C)[C@@H]12,91.3%
16,COc1ccc(/C(C)=C(\c2ccc(Cl)cc2)c2ccc(OCCN3CCCC3)cc2)cc1,29.1%
17,CC/C(Cc1ccccc1)=C(\c1ccc(OCCN2CCCCCC2)cc1)c1ccc(OC(=O)NCc2ccccc2)cc1,47.5%
18,N=c1sc(Cc2cc(Cl)ccc2Cl)cn1CC(=O)c1ccccc1,60%
19,Cc1cc(C(=O)Nc2cc(Nc3ncccc3-c3ncnc4nc[nH]c34)ccc2F)cc(C(F)(F)F)c1,62.3%
20,C[C@@H]1O[C@@H](O[C@@H]2C[C@H](c3ccc4c(c3O)C(=O)C3=C(C4=O)[C@@]4(O)C(=O)C[C@](C)(O)C[C@@]4(O)C=C3)O[C@H](C)[C@H]2O)C[C@H](O)[C@@H]1O,93.8%
